This passage reports Potency results from PubChem BioAssay (Tox21).

Inconclusive results are not listed. A call without a number means that no potency is given here. Calls of active or inactive are those of the source. Calls come from the whole dose curve; as a rule, active = well fitted cell-killing curve with a large enough effect in the repeat runs; inconclusive = weak or mixed curves, or effect the other way; inactive = flat fitted curve, though single readings scatter.

The assay in a line: qHTS assay to identify small molecule antagonists of the estrogen related receptor signaling pathway with the pleiotropic PPARgamma coactivator (PGC) cell viability counter screen (AID 1224822;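 note: viability read after 17.5 h compound exposure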). The conditions noted are these: ERR/PGC reporter cell line viability counter screen; series mostly up to 46.1 µM. The essentials:
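17.5 h compound treatment of PGC/ERR cells at 37 C; readout CellTiter-Fluor fluorescence; run alongside the PGC/ERR antagonist screen to flag cytotoxic compounds.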
With `O=c1cc(O)cc(/C=C/c2ccc(O)c(O)c2)o1`, the Potency entry was “inactive”. Next, `N[C@@H](CS(=O)O)C(=O)O`: “inactive”. Next, `C[C@@H]1C(=O)NC2=Nc3cccc(Cl)c3CN21`: “inactive”. As to `CN(CCCOc1ccc(Cc2ccccc2)cc1)CCC(=O)O`, the Potency entry was “inactive”. In the case of `COc1ccccc1N1CCN(CCCCN2C(=O)c3ccccc3C2=O)CC1`, the Potency result is “inactive”. Next, `NCC(O)C1CCCCCCC1` (stereo unspecified): “inactive”; `O=C(Nc1ccc2[nH]ncc2c1)C1CCC1`: “inactive”. Next, `Cc1cccc(-c2[nH]ncc2-c2ccc3ncccc3n2)n1`: “inactive”. Next, `N[C@@H](Cc1cnc[nH]1)C(=O)O`: “inactive”; `CN1CCc2cc(NC(=O)Nc3cccnc3)ccc21`: “inactive”. As to `CCNc1nc2c(ncn2[C@H]2C[C@H](O)[C@@H](CO)O2)c(=O)[nH]1`, the Potency result was “inactive”.

On to `CCCCCCCCCCCCCCCC(=O)OC(CC(=O)O)C[N+](C)(C)C` (stereo unspecified), for which the Potency entry is “inactive”.

With `Cc1cc(NC(=O)Nc2ccc3c(ccn3C)c2)sn1`, the Potency entry is “inactive”. Next, `O=c1ccn([C@@H]2O[C@H](COP(=O)(O)OP(=O)(O)O)[C@@H](O)[C@H]2O)c(=O)[nH]1`: “inactive”; `CCN1C(=O)C=CC1=O`: “inactive”. Next, `CNCCC=C1c2ccccc2CCc2ccccc21`: “inactive”; `CN[C@H](CC(=O)O)C(=O)O`: “inactive”; `CCCCCC[C@@H]([C@@H](C)O)n1cnc2c(N)ncnc21`: “inactive”. Next, `CCCCC#Cc1nc(NC)c2ncn([C@@H]3O[C@H](CO)[C@@H](O)C3O)c2n1` (stereo partly specified): “inactive”; `CNc1ncnc2c1ncn2[C@@H]1O[C@H](CO)C(O)[C@H]1O` (stereo partly specified): “inactive”; `CCOC(=O)C(C)Oc1cccc2c(=O)n(CC(=O)Nc3ccc4c(c3)OCCO4)ccc12` (stereo unspecified): “inactive”. Regarding `O=c1cc(-c2ccccc2F)[nH]c2cc3c(cc12)OCO3`, the Potency result was “inactive”. Next, `CCSC(=N)N`: “inactive”; `Nc1ccc(N2C(=O)c3ccccc3C2=O)c(Cl)c1`: “inactive”.

With `NC(N)=NCCCCN=C(N)N`, the Potency entry was “inactive”. Next, `NC[C@H]1O[C@@H](n2cnc3c(N)ncnc32)[C@H](O)[C@@H]1O`: “inactive”. Next, `O=C(O)Cc1c[nH]c2ccc(O)cc12`: “inactive”; `N=C(N)SCCc1cnc[nH]1`: “inactive”.

Turning to `Cn1cc(C(=O)OCC2CCN(CCNS(C)(=O)=O)CC2)c2ccccc21`, the Potency entry was “inactive”. On to `N#C/C(=C\c1ccc(O)c(O)c1)C(=O)NCCc1ccccc1`, for which the Potency entry was “inactive”.

As for `C=CCn1c(=O)c2c(nc(-c3ccc(S(=O)(=O)O)cc3)n2C)n(C)c1=O`, the Potency entry was “inactive”.
